The text below walks through data of PubChem BioAssay AID720641 (ICCB-Longwood Screening Facility, Harvard Medical School, 2013).

Each structure is given as a SMILES string. In all, about 170,000 compounds went through this assay and about 900 (0.53%) were called active.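 The calls were made as follows: active = relative growth at most 50% at the other temperature and 20+ points below 30 °C, or under 10% at both; inactive = the rest, inconclusive results apart.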 Shown is part of a subset that was picked to be rich in actives.

This assay can be described thus: S. aureus growth inhibition at 42 and 30 °C, primary screen, LtaS inhibitor project, RN4220, two temperatures (AID 720641). To be noted: OD600, 20 h, 42 °C, stronger effect = lower value.

Regarding `[C-]#[N+]c1ccc(Cl)cc1C(C)S(=O)(=O)c1ccc(C)cc1` (stereo not given), the relative growth is 4.29% (active). The same compound returned a relative growth (measured here: growth at 30 °C) of 7.07%.
The like results for `O=C(Cn1cc(/C=C2/C(=O)NC(=O)N(Cc3ccco3)C2=O)c2ccccc21)NCC1CCCO1` (stereo not given) were, in that order, 98.4% (inactive) and 86.3%.
On the same counts, the results for `CN(C)c1ccc(/C=C2/C(=O)C3CCN2CC3)cc1` are 112% (inactive) and 95.5%.
On the same counts, the results for `CN1C(=O)C(C(=O)O)C2CC1Oc1ccccc12` (stereo not given) are 91.5% (inactive) and 72.8%.
As for `Cc1cc(N2CCNCC2)nc(C)n1`, the relative growth is 91.3% (inactive). Moreover, the relative growth (measured here: growth at 30 °C) stood at 82.9%.
